Laboratory results taken from paper PMC11995724, “Antibiotic target discovery by integrated phenotypic and activity-based profiling of electrophilic fragments” (Cell chemical biology, 2025).
The whole screen tested about 3,200 compounds, of which about 75 (2%) showed an effect of 50% or more. For the sample, strong results were picked, then their nearest neighbours and some compounds at random.

Tested on: T1, S. aureus MSSA476
T1 construct: MSSA476
Parameters: species or system S. aureus MSSA476 (TSB) or V. cholerae SAD30 (LB); 384-well bacterial growth screen at 25 uM, OD600 relative to DMSO control
Conditions: relative growth, OD600, TSB; 25 µM; inhibitor

SMILES | % of control remaining
O=C(CCl)Nc1cccc(NC(=O)c2ccccc2)c1 [6-A03, N-[3-(2-chloroacetamido)phenyl]benzamide] | 76.1463%
C=CC(=O)NCc1ncoc1C(F)(F)F [3-E18, N-{[5-(trifluoromethyl)-1,3-oxazol-4-yl]methyl}prop-2-enamide] | 106.922%
Cc1ccc(C)c(NC(=O)C(C#N)=Cc2ccc3c(c2)OCCO3)c1 [8-L11, 2-cyano-3-(2,3-dihydro-1,4-benzodioxin-6-yl)-N-(2,5-dimethylphenyl)prop-2-enamide] | 108.216%
COC(=O)c1cccc(C(=O)CCl)c1 [10-I11, methyl 3-(2-chloroacetyl)benzoate] | 61.5625%
N#CC(=Cc1sc2ccccc2c1Cl)C(=O)NC1CC1 [9-C18, 3-(3-chloro-1-benzothiophen-2-yl)-2-cyano-N-cyclopropylprop-2-enamide] | 110.262%
C=CC(=O)Nc1cccc(-c2nc(COC)no2)c1C [1-J08, N-{3-[3-(methoxymethyl)-1,2,4-oxadiazol-5-yl]-2-methylphenyl}prop-2-enamide] | 101.626%
COc1ccc(C(=O)CCl)c(OC)c1 [10-G18, 2-chloro-1-(2,4-dimethoxyphenyl)ethan-1-one] | 124.375%
Cc1cccc(-n2c(C)cc(C(=O)CCl)c2C)c1 [10-A22, 2-chloro-1-[2,5-dimethyl-1-(3-methylphenyl)-1H-pyrrol-3-yl]ethan-1-one] | 138.438%
Cn1c(=O)oc2cc(C(=O)CCl)ccc21 [10-F07, 6-(2-chloroacetyl)-3-methyl-2,3-dihydro-1,3-benzoxazol-2-one] | 93.125%
N#CC(C(=O)CCl)=C1Nc2cc(Cl)ccc2S1 [10-O08, 4-chloro-2-(5-chloro-2,3-dihydro-1,3-benzothiazol-2-ylidene)-3-oxobutanenitrile] | 100%
C=CC(=O)NC(Cc1ccccc1)c1ccccn1 (centres unmarked) [2-K14, N-[2-phenyl-1-(pyridin-2-yl)ethyl]prop-2-enamide] | 109.312%
O=C(CCl)c1c(-c2ccccc2)[nH]c2ccccc12 [10-E05, 2-chloro-1-(2-phenyl-1H-indol-3-yl)ethan-1-one] | 159.063%
C=CC(=O)NCC1(S(=O)(=O)CC)CC1 [3-O13, N-{[1-(ethanesulfonyl)cyclopropyl]methyl}prop-2-enamide] | 91.2495%
CC(C)CC(=O)Nc1ccc(C(=O)CCl)cc1 [10-N06, N-[4-(2-chloroacetyl)phenyl]-3-methylbutanamide] | 1.25%
C=CC(=O)N1CCC(Cn2nc(C)cc2C)CC1 [2-C17, 1-{4-[(3,5-dimethyl-1H-pyrazol-1-yl)methyl]piperidin-1-yl}prop-2-en-1-one] | 100.957%
COc1ccc(C2=NN(C(=O)CCl)C(c3ccc(F)cc3)C2)cc1 (centres unmarked) [4-M20, 2-chloro-1-[5-(4-fluorophenyl)-3-(4-methoxyphenyl)-4,5-dihydro-1H-pyrazol-1-yl]ethan-1-one] | 115.102%
Cc1c(C#N)c(NC(=O)CCl)n(Cc2cccs2)c1C [4-C04, 2-chloro-N-{3-cyano-4,5-dimethyl-1-[(thiophen-2-yl)methyl]-1H-pyrrol-2-yl}acetamide] | 108.623%
C=CC(=O)NC1CCN(c2nnnn2C)CC1 [3-G06, N-[1-(1-methyl-1H-1,2,3,4-tetrazol-5-yl)piperidin-4-yl]prop-2-enamide] | 85.677%
CCS(=O)(=O)N1CCc2cc(C(=O)CCl)ccc21 [10-E18, 2-chloro-1-[1-(ethanesulfonyl)-2,3-dihydro-1H-indol-5-yl]ethan-1-one] | 0.3125%
N#CC(C(=O)Nc1ccc(Cl)cc1)=C(S)Nc1ccccc1 [8-H22, N-(4-chlorophenyl)-2-cyano-3-(phenylamino)-3-sulfanylprop-2-enamide] | 74.3568%
N#CC(=Cc1cc(F)ccc1F)C(=O)Nc1cc(Cl)ccc1Cl [8-A12, 2-cyano-N-(2,5-dichlorophenyl)-3-(2,5-difluorophenyl)prop-2-enamide] | 131.12%
CCOc1ccccc1NC(=O)C(C)Cl (stereo not drawn) [6-M10, 2-chloro-N-(2-ethoxyphenyl)propanamide] | 106.195%
O=C1C=CC(=O)N1c1ccc(SC(F)F)cc1 [10-A18, 1-{4-[(difluoromethyl)sulfanyl]phenyl}-2,5-dihydro-1H-pyrrole-2,5-dione] | 29.6875%
O=C(CCl)c1ccc(C(F)(F)F)cc1 [10-B10, 2-chloro-1-[4-(trifluoromethyl)phenyl]ethan-1-one] | 135.938%
CC(Cl)C(=O)N(Cc1ccc(Cl)cc1)Cc1cnn(C)c1 (centres unmarked) [5-P17, 2-chloro-N-[(4-chlorophenyl)methyl]-N-[(1-methyl-1H-pyrazol-4-yl)methyl]propanamide] | 95.4463%
CC(=O)NCCc1ccc(C(=O)CCl)s1 [10-P03, N-{2-[5-(2-chloroacetyl)thiophen-2-yl]ethyl}acetamide] | 143.125%
